Assay results from PubChem BioAssay (NCATS).
Results filed as inconclusive are left out. Where a call stands in place of a potency, no number is given. Activity calls are given as the source filed them. The call rests on the fitted dose curve; in most records, active means well fitted curve in the direction sought with a large enough effect; inconclusive means small, poorly fitted or top-dose-only effect, or another doubt; inactive means no such curve, though single readings can be large; an effect the other way counts as inactive or inconclusive. Residues, ends and D or L forms follow the SMILES beside them. *: point of attachment. Cbz = O=C(OCc1ccccc1)*

Assay: qHTS to identify inhibitors of the type 1 interferon - major histocompatibility complex class I in skeletal muscle: primary screen against the NCATS LOPAC collection (AID 1347405);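 further: lytic HiBiT luminescence reporting HLA-B protein level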; further: potency means the concentration at half of the fitted maximal effect
Conditions: iHSKM muscle cells, IFN-b-induced MHC-I HiBiT luminescence, 24 h; series mostly up to 45.9 µM
How it was run: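 Immortalized human C25cl48 myoblasts with HiBiT knocked into endogenous HLA-B*08:01 were stimulated with 4.0 ng/ml IFN-beta and given compounds in a 7-point, 1:4.3 titration from 46 uM final; after 24 hrs, lytic HiBiT luminescence was read.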

Q: With `Oc1ccc(Cn2cc[nH]c2=S)cc1` as the compound, how does the Potency read?
A: Its Potency is “inactive”.

Q: With `NC1(C(=O)O)CCc2cc(C(=O)O)ccc21` (stereo unspecified) as the compound, how does the Potency read?
A: Its Potency is “inactive”.

Q: With `NC(=O)CNCCC(c1ccccc1)c1ccccc1` as the compound, how does the Potency read?
A: The Potency was “inactive”.

Q: With `CC(C)[C@H](NC(=O)OCc1ccccc1)C(=O)N[C@H](C=O)Cc1ccccc1` (Cbz-Val-Phe-aldehyde) as the compound, how does the Potency read?
A: Its Potency is “inactive”.

Q: For `CCCCC[C@H](CC(=O)NO)C(=O)N[C@H](C(=O)N1CCC[C@H]1CO)C(C)C`, which Potency is on record?
A: Its Potency is “inactive”.

Q: For `Cc1ccc2c(c1)C(N1CCN(C)CC1)=Nc1cccnc1N2`, which Potency is on record?
A: Its Potency is “inactive”.

Q: Which Potency does the source give for `O[Si](CCCN1CCCCC1)(c1ccc(F)cc1)C1CCCCC1` (stereo unspecified) here?
A: Its Potency is “inactive”.

Q: For `N[C@H](C(=O)O)[C@H]1C[C@@H]1C(=O)O`, which Potency is on record?
A: Its Potency is “inactive”.

Q: With `O=C(O)Cc1ccc(O)c(O)c1` as the compound, how does the Potency read?
A: Its Potency is “inactive”.

Q: Which Potency does the source give for `Nc1nc2c(nc(Br)n2C2OC3COP(=O)(O)O[C@@H]3C2O)c(=O)[nH]1` (stereo partly specified) here?
A: The Potency was “inactive”.

Q: With `NS(=O)(=O)c1cccc2c1c([N+](=O)[O-])cc1nc(O)c(O)nc12` as the compound, how does the Potency read?
A: The Potency was “inactive”.

Q: Which Potency does the source give for `COc1cccc(OC)c1OCCNCC1CSc2ccccc2O1` (stereo unspecified) here?
A: Its Potency is “inactive”.

Q: For `COc1ccc(CCn2nnnc2C2(c3ccc(C)cc3)CC2)cc1`, which Potency is on record?
A: Its Potency is “inactive”.

Q: With `Cn1c(=O)c2[nH]c(C3CCCC3)nc2n(C)c1=O` as the compound, how does the Potency read?
A: The Potency was “inactive”.

Q: Which Potency does the source give for `O=C(O)c1cccnc1C(=O)O` here?
A: Its Potency is “inactive”.

Q: For `CSC(N)=NCCC[C@H](N)C(=O)O`, which Potency is on record?
A: The Potency was “inactive”.

Q: With `CC(C)C[C@H](NC(=O)[C@H](O)[C@H](N)Cc1ccccc1)C(=O)O` as the compound, how does the Potency read?
A: The Potency was “inactive”.

Q: Which Potency does the source give for `Cn1c(=O)c2c(nc(/C=C/c3cccc(Cl)c3)n2C)n(C)c1=O` here?
A: The Potency was “inactive”.

Q: With `CC(C)NC[C@H](O)COc1ccc(CC(N)=O)cc1` as the compound, how does the Potency read?
A: The Potency was “inactive”.

Q: For `COC1(C2=NCCN2)COc2ccccc2O1` (stereo unspecified), which Potency is on record?
A: Its Potency is “inactive”.

Q: With `CC(=O)O[C@H]1CC2(C)[C@@H](C[C@@H](O)[C@H]3[C@@]4(C)CC[C@@H](O)[C@@H](C)[C@@H]4CC[C@@]32C)C1=C(CCC=C(C)C)C(=O)O` (stereo partly specified) as the compound, how does the Potency read?
A: Its Potency is “inactive”.

Q: With `C[C@H](NC(=O)/C(C#N)=C/c1ccc(O)c(O)c1)c1ccccc1` as the compound, how does the Potency read?
A: The Potency was “inactive”.

Q: For `CC(=O)C(C)=O`, which Potency is on record?
A: The Potency was “inactive”.

Q: Which Potency does the source give for `CC[n+]1c(/C=C/C=C2/N(C)c3ccccc3C2(C)C)sc2ccccc21` here?
A: Its Potency is 5.01 µM (active).

Q: With `O=c1ccn([C@@H]2O[C@H](COP(=O)(O)OP(=O)(O)O)[C@@H](O)[C@H]2O)c(=O)[nH]1` as the compound, how does the Potency read?
A: Its Potency is “inactive”.

Q: For `Nc1ccc(N2C(=O)c3ccccc3C2=O)c(Cl)c1`, which Potency is on record?
A: The Potency was “inactive”.

Q: For `Cc1nc2n(c(=O)c1CCN1CCC(c3noc4cc(F)ccc34)CC1)CCCC2O` (stereo unspecified), which Potency is on record?
A: Its Potency is “inactive”.

Q: Which Potency does the source give for `C[C@](Cc1ccc(O)c(O)c1)(NN)C(=O)O` here?
A: The Potency was “inactive”.

Q: Which Potency does the source give for `NC[C@@H]1O[C@H](c2ccccc2)Cc2c1ccc(O)c2O` here?
A: Its Potency is “inactive”.

Q: For `CSC(=N)N`, which Potency is on record?
A: Its Potency is “inactive”.

Q: For `C=C(C)C1CC=C(C(=O)O)CC1` (stereo unspecified), which Potency is on record?
A: Its Potency is “inactive”.

Q: For `COc1ccccc1N1CCN(CCCCNC(=O)c2ccc3ccccc3c2)CC1`, which Potency is on record?
A: Its Potency is “inactive”.

Q: For `CC(C)Cn1c(=O)n(C)c(=O)c2[nH]cnc21`, which Potency is on record?
A: The Potency was “inactive”.

Q: For `CN1CCC2(CCN3CCc4c(oc5ccccc45)C3C2)N(C)C1=O` (stereo unspecified), which Potency is on record?
A: The Potency was “inactive”.

Q: Which Potency does the source give for `COc1ccccc1N1CCN(CCN(C(=O)c2ccc(F)cc2)c2ccccn2)CC1` here?
A: The Potency was “inactive”.

Q: With `c1ccc(C2CN3CCSC3=N2)cc1` (stereo unspecified) as the compound, how does the Potency read?
A: Its Potency is “inactive”.

Q: For `O=C(O)C1CCCNC1` (stereo unspecified), which Potency is on record?
A: The Potency was “inactive”.

Q: For `O=C(O)C1CN(CCCP(=O)(O)O)CCN1` (stereo unspecified), which Potency is on record?
A: Its Potency is “inactive”.

Assay: qHTS for inhibitors of adenylyl cyclases using a fission yeast platform: a pilot screen against the NCATS LOPAC library (AID 1347410)
Conditions: S. pombe CHP2027, fbp1-GFP fluorescence, 18 h, yeast expressing mammalian AC9 and human GNAS; series mostly up to 57.5 µM
How it was run: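 Inhibition of GNAS-stimulated AC9 activity in S. pombe was inferred from derepression of a PKA-repressed fbp1-GFP reporter, measured as cytometric fluorescence after 18 h at 30C with compounds at up to 57 µM.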

Q: Which outcome does the source give for `Oc1ccc(Cn2cc[nH]c2=S)cc1` here?
A: The outcome was “inactive”.

Q: Which outcome does the source give for `NC1(C(=O)O)CCc2cc(C(=O)O)ccc21` (stereo unspecified) here?
A: The outcome was “inactive”.

Q: Which outcome does the source give for `NC(=O)CNCCC(c1ccccc1)c1ccccc1` here?
A: The outcome was “inactive”.

Q: For `CC(C)[C@H](NC(=O)OCc1ccccc1)C(=O)N[C@H](C=O)Cc1ccccc1` (Cbz-Val-Phe-aldehyde), which outcome is on record?
A: The outcome was “inactive”.

Q: For `CCCCC[C@H](CC(=O)NO)C(=O)N[C@H](C(=O)N1CCC[C@H]1CO)C(C)C`, which outcome is on record?
A: The outcome was “inactive”.

Q: For `Cc1ccc2c(c1)C(N1CCN(C)CC1)=Nc1cccnc1N2`, which outcome is on record?
A: The outcome was “inactive”.

Q: For `O[Si](CCCN1CCCCC1)(c1ccc(F)cc1)C1CCCCC1` (stereo unspecified), which outcome is on record?
A: The outcome was “inactive”.

Q: For `N[C@H](C(=O)O)[C@H]1C[C@@H]1C(=O)O`, which outcome is on record?
A: Its outcome is “inactive”.

Q: Which outcome does the source give for `O=C(O)Cc1ccc(O)c(O)c1` here?
A: The outcome was “inactive”.

Q: With `Nc1nc2c(nc(Br)n2C2OC3COP(=O)(O)O[C@@H]3C2O)c(=O)[nH]1` (stereo partly specified) as the compound, how does the outcome read?
A: The outcome was “inactive”.

Q: With `NS(=O)(=O)c1cccc2c1c([N+](=O)[O-])cc1nc(O)c(O)nc12` as the compound, how does the outcome read?
A: The outcome was “inactive”.

Q: Which outcome does the source give for `COc1cccc(OC)c1OCCNCC1CSc2ccccc2O1` (stereo unspecified) here?
A: The outcome was “inactive”.

Q: With `COc1ccc(CCn2nnnc2C2(c3ccc(C)cc3)CC2)cc1` as the compound, how does the outcome read?
A: Its outcome is “inactive”.

Q: Which outcome does the source give for `Cn1c(=O)c2[nH]c(C3CCCC3)nc2n(C)c1=O` here?
A: Its outcome is “inactive”.

Q: For `O=C(O)c1cccnc1C(=O)O`, which outcome is on record?
A: The outcome was “inactive”.

Q: Which outcome does the source give for `CSC(N)=NCCC[C@H](N)C(=O)O` here?
A: The outcome was “inactive”.

Q: For `CC(C)C[C@H](NC(=O)[C@H](O)[C@H](N)Cc1ccccc1)C(=O)O`, which outcome is on record?
A: The outcome was “inactive”.

Q: Which outcome does the source give for `Cn1c(=O)c2c(nc(/C=C/c3cccc(Cl)c3)n2C)n(C)c1=O` here?
A: The outcome was “inactive”.

Q: With `CC(C)NC[C@H](O)COc1ccc(CC(N)=O)cc1` as the compound, how does the outcome read?
A: Its outcome is “inactive”.

Q: Which outcome does the source give for `COC1(C2=NCCN2)COc2ccccc2O1` (stereo unspecified) here?
A: Its outcome is “inactive”.

Q: Which outcome does the source give for `CC(=O)O[C@H]1CC2(C)[C@@H](C[C@@H](O)[C@H]3[C@@]4(C)CC[C@@H](O)[C@@H](C)[C@@H]4CC[C@@]32C)C1=C(CCC=C(C)C)C(=O)O` (stereo partly specified) here?
A: The outcome was “inactive”.

Q: With `C[C@H](NC(=O)/C(C#N)=C/c1ccc(O)c(O)c1)c1ccccc1` as the compound, how does the outcome read?
A: Its outcome is “inactive”.

Q: With `CC(=O)C(C)=O` as the compound, how does the outcome read?
A: Its outcome is “inactive”.

Q: With `CC[n+]1c(/C=C/C=C2/N(C)c3ccccc3C2(C)C)sc2ccccc21` as the compound, how does the outcome read?
A: Its outcome is “inactive”.

Q: For `O=c1ccn([C@@H]2O[C@H](COP(=O)(O)OP(=O)(O)O)[C@@H](O)[C@H]2O)c(=O)[nH]1`, which outcome is on record?
A: The outcome was “inactive”.

Q: With `Nc1ccc(N2C(=O)c3ccccc3C2=O)c(Cl)c1` as the compound, how does the outcome read?
A: Its outcome is “inactive”.

Q: With `Cc1nc2n(c(=O)c1CCN1CCC(c3noc4cc(F)ccc34)CC1)CCCC2O` (stereo unspecified) as the compound, how does the outcome read?
A: Its outcome is “inactive”.

Q: With `C[C@](Cc1ccc(O)c(O)c1)(NN)C(=O)O` as the compound, how does the outcome read?
A: The outcome was “inactive”.

Q: With `NC[C@@H]1O[C@H](c2ccccc2)Cc2c1ccc(O)c2O` as the compound, how does the outcome read?
A: Its outcome is “inactive”.

Q: For `CSC(=N)N`, which outcome is on record?
A: Its outcome is “inactive”.

Q: Which outcome does the source give for `C=C(C)C1CC=C(C(=O)O)CC1` (stereo unspecified) here?
A: Its outcome is “inactive”.

Q: For `COc1ccccc1N1CCN(CCCCNC(=O)c2ccc3ccccc3c2)CC1`, which outcome is on record?
A: The outcome was “inactive”.

Q: Which outcome does the source give for `CC(C)Cn1c(=O)n(C)c(=O)c2[nH]cnc21` here?
A: Its outcome is “inactive”.

Q: For `CN1CCC2(CCN3CCc4c(oc5ccccc45)C3C2)N(C)C1=O` (stereo unspecified), which outcome is on record?
A: The outcome was “inactive”.

Q: For `COc1ccccc1N1CCN(CCN(C(=O)c2ccc(F)cc2)c2ccccn2)CC1`, which outcome is on record?
A: The outcome was “inactive”.

Q: For `c1ccc(C2CN3CCSC3=N2)cc1` (stereo unspecified), which outcome is on record?
A: The outcome was “inactive”.

Q: Which outcome does the source give for `O=C(O)C1CCCNC1` (stereo unspecified) here?
A: The outcome was “inactive”.

Q: With `O=C(O)C1CN(CCCP(=O)(O)O)CCN1` (stereo unspecified) as the compound, how does the outcome read?
A: Its outcome is “inactive”.
